The full data set covers some 7,900 targets. This sample favours those with a hit. About 0.6% of all pairs of compound and target were hits. Values without a mark were called inactive.
Compound: Cc1sc2c(c1C)C(c1ccc(Cl)cc1)=N[C@@H](CC(=O)OC(C)(C)C)c1nnc(C)n1-2
Assay: log2 fold change, soluble protein after heating vs DMSO (PISA); higher = thermal stabilisation; K562 cells, 10 uM, 30 min; active = over 0.2 and 3.5 SD of the protein, either way, in both replicates (recomputed)
Outline: (§1)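 For each measurement, 10 μM compound was applied for 30 min to K562 cells at 2×10^6 cells/mL. Aliquots were heated for 3 min across 48°C-58°C, pooled, and extracted in PBS with 0.5% NP-40 at 4°C; the supernatant after 21,000xg for 90 min was soluble protein. This was quantified by TMTpro 16plex LC-MS/MS with channel sums equalised, and thermal stability was reported relative to control samples from duplicates, on a log2 fold-change scale.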

Chain of UniProt Q96ET8 (Q96ET8 whole entry, looked up): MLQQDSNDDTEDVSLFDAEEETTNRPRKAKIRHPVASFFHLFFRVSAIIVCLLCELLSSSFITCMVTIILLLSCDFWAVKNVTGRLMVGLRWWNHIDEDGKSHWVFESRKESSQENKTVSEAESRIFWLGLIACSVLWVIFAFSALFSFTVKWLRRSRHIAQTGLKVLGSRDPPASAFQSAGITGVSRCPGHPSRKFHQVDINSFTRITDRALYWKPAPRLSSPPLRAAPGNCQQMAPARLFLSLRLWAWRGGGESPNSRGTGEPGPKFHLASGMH
Chain of UniProt Q8IY95 (Q8IY95 whole entry, looked up): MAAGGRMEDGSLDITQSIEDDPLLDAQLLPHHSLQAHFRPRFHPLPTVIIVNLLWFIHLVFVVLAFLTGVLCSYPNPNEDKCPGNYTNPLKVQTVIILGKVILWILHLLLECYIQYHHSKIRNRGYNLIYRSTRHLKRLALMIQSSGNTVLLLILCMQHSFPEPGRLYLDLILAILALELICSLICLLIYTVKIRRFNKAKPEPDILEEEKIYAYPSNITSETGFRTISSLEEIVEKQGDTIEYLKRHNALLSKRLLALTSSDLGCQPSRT
Chain of UniProt Q96AJ9 (Q96AJ9 whole entry, looked up): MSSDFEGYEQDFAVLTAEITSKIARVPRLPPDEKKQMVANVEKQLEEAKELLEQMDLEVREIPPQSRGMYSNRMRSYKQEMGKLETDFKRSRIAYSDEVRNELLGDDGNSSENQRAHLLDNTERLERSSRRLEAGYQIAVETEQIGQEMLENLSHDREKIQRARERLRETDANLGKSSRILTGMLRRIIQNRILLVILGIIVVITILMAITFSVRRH
Chain of UniProt Q99816 (Q99816 whole entry, looked up): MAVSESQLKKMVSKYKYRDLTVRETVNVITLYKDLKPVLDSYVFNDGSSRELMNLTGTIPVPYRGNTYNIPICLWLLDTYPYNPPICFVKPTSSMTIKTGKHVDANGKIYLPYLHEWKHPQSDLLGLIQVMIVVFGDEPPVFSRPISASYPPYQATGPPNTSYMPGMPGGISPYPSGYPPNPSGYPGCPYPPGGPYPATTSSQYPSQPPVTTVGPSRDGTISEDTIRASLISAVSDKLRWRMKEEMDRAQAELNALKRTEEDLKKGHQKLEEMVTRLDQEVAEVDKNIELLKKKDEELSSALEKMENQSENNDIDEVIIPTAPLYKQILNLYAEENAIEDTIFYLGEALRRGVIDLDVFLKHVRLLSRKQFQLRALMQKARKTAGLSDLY
Chain of UniProt Q7Z3V4 (Q7Z3V4 whole entry, looked up): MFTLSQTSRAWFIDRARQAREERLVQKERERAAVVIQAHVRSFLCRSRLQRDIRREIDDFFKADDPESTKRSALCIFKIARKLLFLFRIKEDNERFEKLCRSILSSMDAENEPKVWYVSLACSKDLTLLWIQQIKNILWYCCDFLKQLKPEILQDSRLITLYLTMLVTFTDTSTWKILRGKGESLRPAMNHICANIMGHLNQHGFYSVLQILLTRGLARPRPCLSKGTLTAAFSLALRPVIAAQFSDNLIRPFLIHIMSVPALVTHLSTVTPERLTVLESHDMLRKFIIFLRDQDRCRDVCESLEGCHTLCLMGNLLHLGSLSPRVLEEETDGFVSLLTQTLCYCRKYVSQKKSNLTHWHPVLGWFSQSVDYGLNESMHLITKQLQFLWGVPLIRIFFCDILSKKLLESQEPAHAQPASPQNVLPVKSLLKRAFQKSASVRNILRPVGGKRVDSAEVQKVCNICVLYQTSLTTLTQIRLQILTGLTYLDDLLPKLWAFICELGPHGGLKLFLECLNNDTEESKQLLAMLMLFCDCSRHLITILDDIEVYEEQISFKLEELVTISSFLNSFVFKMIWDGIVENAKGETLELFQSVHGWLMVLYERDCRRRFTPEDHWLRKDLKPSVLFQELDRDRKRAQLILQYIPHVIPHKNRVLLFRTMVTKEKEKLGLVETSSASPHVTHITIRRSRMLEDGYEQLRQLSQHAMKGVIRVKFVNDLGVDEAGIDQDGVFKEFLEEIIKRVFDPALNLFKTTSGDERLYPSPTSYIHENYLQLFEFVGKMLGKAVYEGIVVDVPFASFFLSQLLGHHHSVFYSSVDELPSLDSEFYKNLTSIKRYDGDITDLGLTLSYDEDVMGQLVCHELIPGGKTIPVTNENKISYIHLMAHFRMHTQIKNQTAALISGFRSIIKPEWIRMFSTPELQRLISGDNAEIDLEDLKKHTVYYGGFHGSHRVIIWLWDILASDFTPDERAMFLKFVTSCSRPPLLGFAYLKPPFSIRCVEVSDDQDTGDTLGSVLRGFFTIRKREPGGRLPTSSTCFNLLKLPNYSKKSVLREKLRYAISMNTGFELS
Chain of UniProt Q8IZ69 (Q8IZ69 whole entry, looked up): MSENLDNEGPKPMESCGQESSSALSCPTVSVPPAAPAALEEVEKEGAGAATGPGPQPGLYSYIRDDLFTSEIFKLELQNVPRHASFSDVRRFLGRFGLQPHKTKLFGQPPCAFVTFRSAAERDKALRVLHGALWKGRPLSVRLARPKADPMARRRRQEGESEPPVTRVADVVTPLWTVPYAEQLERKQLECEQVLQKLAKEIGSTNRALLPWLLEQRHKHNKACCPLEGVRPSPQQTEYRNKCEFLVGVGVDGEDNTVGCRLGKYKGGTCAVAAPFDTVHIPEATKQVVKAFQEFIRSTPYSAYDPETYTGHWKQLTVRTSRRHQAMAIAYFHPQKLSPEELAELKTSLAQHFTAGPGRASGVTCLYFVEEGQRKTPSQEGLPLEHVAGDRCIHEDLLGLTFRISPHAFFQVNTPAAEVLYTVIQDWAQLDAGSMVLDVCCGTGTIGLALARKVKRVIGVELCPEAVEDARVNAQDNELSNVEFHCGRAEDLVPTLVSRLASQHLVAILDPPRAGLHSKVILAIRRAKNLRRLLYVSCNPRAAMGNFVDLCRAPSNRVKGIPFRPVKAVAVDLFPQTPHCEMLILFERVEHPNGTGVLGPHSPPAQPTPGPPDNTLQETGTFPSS
Chain of UniProt Q86SZ2 (Q86SZ2 whole entry, looked up): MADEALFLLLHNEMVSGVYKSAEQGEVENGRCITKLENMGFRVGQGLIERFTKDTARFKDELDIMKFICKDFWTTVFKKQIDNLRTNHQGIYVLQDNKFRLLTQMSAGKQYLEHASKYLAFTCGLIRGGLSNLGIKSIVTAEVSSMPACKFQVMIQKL
Chain of UniProt Q5R3I4 (Q5R3I4 whole entry, looked up): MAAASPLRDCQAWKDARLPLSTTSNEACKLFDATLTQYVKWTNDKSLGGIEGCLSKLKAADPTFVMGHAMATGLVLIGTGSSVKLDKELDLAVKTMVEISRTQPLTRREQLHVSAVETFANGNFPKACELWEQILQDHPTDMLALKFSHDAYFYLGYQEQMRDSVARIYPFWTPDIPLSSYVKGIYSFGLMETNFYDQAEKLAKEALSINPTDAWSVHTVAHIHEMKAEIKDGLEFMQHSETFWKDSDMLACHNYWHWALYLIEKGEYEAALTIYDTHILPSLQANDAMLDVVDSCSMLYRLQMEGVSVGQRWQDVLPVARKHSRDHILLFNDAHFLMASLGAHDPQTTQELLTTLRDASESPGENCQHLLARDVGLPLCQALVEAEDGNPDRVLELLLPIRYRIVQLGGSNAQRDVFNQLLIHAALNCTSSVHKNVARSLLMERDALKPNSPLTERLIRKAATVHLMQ
Chain of UniProt Q9BZI7 (Q9BZI7 whole entry, looked up): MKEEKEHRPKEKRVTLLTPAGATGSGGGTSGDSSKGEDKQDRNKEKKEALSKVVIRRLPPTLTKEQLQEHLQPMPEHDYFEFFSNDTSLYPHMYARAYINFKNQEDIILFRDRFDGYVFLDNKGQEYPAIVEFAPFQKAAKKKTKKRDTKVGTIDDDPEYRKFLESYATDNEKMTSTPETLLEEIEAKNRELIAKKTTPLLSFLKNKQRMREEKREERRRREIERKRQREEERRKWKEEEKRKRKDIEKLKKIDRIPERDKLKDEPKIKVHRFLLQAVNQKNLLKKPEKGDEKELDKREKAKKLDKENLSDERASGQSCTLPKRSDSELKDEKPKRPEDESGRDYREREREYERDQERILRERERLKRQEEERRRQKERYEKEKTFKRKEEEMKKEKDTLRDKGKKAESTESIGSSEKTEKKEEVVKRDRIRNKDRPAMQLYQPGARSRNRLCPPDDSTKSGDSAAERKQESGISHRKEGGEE
Chain of UniProt Q9P253 (Q9P253 whole entry, looked up): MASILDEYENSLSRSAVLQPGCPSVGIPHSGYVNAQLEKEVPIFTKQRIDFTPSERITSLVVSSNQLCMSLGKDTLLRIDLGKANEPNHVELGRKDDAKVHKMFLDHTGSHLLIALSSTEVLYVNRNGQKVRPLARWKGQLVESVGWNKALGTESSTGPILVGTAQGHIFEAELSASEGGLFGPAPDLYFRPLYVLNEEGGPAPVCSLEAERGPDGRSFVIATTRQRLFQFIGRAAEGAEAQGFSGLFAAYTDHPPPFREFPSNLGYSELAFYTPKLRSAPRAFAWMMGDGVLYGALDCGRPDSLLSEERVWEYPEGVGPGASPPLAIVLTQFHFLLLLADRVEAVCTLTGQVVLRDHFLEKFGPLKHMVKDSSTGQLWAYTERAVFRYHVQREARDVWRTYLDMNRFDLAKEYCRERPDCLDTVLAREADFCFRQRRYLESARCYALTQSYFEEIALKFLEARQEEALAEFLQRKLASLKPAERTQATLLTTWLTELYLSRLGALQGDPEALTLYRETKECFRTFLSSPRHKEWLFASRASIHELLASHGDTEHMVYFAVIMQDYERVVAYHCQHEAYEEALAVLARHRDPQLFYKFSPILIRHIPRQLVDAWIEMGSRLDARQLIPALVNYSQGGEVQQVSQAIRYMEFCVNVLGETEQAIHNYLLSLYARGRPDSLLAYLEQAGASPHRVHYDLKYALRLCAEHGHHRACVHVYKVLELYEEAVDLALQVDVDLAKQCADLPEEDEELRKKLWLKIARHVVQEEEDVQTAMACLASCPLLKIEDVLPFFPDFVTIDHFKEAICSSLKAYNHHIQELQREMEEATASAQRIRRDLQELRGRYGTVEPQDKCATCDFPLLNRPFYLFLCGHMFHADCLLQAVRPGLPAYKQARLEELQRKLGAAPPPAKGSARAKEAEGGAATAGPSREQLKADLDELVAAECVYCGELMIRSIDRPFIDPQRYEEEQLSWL

Target	log2 fold change
UBE3B (UniProt Q7Z3V4)	-0.214
TRIQK (UniProt Q629K1)	-0.052
TRAPPC6B (UniProt Q86SZ2)	-0.033
VPS50 (UniProt Q96JG6)	-0.013
ULBP1 (UniProt Q9BZM6)	-0.036
VPS18 (UniProt Q9P253)	-0.03
XRCC1 (UniProt P18887)	0.07
UPF3B (UniProt Q9BZI7)	0.363
TSC2 (UniProt P49815)	-0.044
TSG101 (UniProt Q99816)	-0.015
TTC38 (UniProt Q5R3I4)	-0.061
TMEM192 (UniProt Q8IY95)	-0.024
TRMT2A (UniProt Q8IZ69)	0.1
WDR46, A0A0G2JJL1	0.303
TP53BP1 isoform 2 (UniProt Q12888)	0.001
UBAP1 isoform 4 (UniProt Q9NZ09)	-0.171

Target	log2 fold change
UBAP2L (UniProt F8W726)	0.046
TMEM179B (UniProt Q7Z7N9)	0.005
TTI1 (UniProt O43156)	-0.025
TMEM268 isoform 3 (UniProt Q5VZI3)	0.151
U2AF1L5 (UniProt P0DN76)	0.057
TTC26	0.198
UTP20 (UniProt O75691)	0.034
VTI1A (UniProt Q96AJ9)	-0.023
TOM1 (UniProt O60784)	0.039
TRAM1 (UniProt Q15629)	0.049
TMEM41A (UniProt Q96HV5)	-0.08
TRIM5 (UniProt Q9C035)	0.155
TVP23C (UniProt Q96ET8)	0.029
TUBA4A (UniProt C9JJQ8)	-0.011
WARS1 (UniProt G3V277)	0.076

Compound: c1ccc([C@@H]2C[C@H]2NC2CCNCC2)cc1
Assay: as above
Outline: as §1

Target	log2 fold change
UBE3B (UniProt Q7Z3V4)	0.172
TRIQK (UniProt Q629K1)	0.048
TRAPPC6B (UniProt Q86SZ2)	-0.013
VPS50 (UniProt Q96JG6)	0.01
ULBP1 (UniProt Q9BZM6)	-0.038
VPS18 (UniProt Q9P253)	0.004
XRCC1 (UniProt P18887)	0.062
TOM1L2 (UniProt Q6ZVM7)	-0.001
UPF3B (UniProt Q9BZI7)	-0.001
TTC33 (UniProt Q6PID6)	0.019
TSC2 (UniProt P49815)	0.317
VDAC1 (UniProt C9JI87)	0.137
TSG101 (UniProt Q99816)	-0.016
TTC38 (UniProt Q5R3I4)	-0.016
TMEM192 (UniProt Q8IY95)	0.032
TRMT2A (UniProt Q8IZ69)	0.058
TP53BP1 isoform 2 (UniProt Q12888)	0.032
UBAP1 isoform 4 (UniProt Q9NZ09)	-0.072
TMEM179B (UniProt Q7Z7N9)	-0.024
TTI1 (UniProt O43156)	-0.085
TMEM104 (UniProt Q8NE00)	0.24
TMEM268 isoform 3 (UniProt Q5VZI3)	0.063
VTI1A (UniProt Q96AJ9)	0.07
TRAM1 (UniProt Q15629)	-0.018
TRIM5 (UniProt Q9C035)	-0.004
TVP23C (UniProt Q96ET8)	0.086
TUBA4A (UniProt C9JJQ8)	0.229

Source: the supplement of paper PMC10849652
